# Test results: PubChem BioAssay (NCATS)
# Records with an inconclusive call do not appear. Unmarked numbers belong to inactive results. The source made the active and inactive calls. The call rests on the fitted dose curve; in most records, active means well fitted cell-killing curve with a large enough effect; inconclusive means small, poorly fitted or top-dose-only effect, or effect the other way; inactive means no such curve, though single readings can be large or run the other way.
# How the values were obtained:
# [1] = Quantitative High-Throughput drug screen in 47 multiple myeloma cell lines against the NCATS MIPE library collection: MM1S_ATCC cell viability assay (AID 1918980); further: potency means the concentration at half of the fitted maximal effect; nearly all actives have a fitted effect of over 45% in size
# Outline: (§1)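 Cells were exposed to library compounds for 48 hours, after which ATP was measured by CellTiter-Glo. Signal was taken as median relative luminescence units.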
# [2] = Quantitative High-Throughput drug screen in 47 multiple myeloma cell lines against the NCATS MIPE library collection: MM1R_ATCC cell viability assay (AID 1918981); further: nearly all actives have a fitted effect of over 35% in size; further: potency means the concentration at half of the fitted maximal effect
# Outline: as §1
# [3] = Quantitative High-Throughput drug screen in 47 multiple myeloma cell lines against the NCATS MIPE library collection: L363_DSMZ cell viability assay (AID 1918984); further: potency means the concentration at half of the fitted maximal effect; nearly all actives have a fitted effect of over 40% in size
# Outline: as §1
# [4] = Quantitative High-Throughput drug screen in 47 multiple myeloma cell lines against the NCATS MIPE library collection: OCIMY5_PLB cell viability assay (AID 1918988); further: potency means the concentration at half of the fitted maximal effect; nearly all actives have a fitted effect of over 65% in size
# Outline: as §1
# [5] = Quantitative High-Throughput drug screen in 47 multiple myeloma cell lines against the NCATS MIPE library collection: OPM1_PLB cell viability assay (AID 1918989); further: potency means the concentration at half of the fitted maximal effect; nearly all actives have a fitted effect of over 40% in size
# Outline: as §1
# [6] = Quantitative High-Throughput drug screen in 47 multiple myeloma cell lines against the NCATS MIPE library collection: U266_ATCC cell viability assay (AID 1919864); further: potency means the concentration at half of the fitted maximal effect; nearly all actives have a fitted effect of over 35% in size
# Outline: as §1
# [7] = Quantitative High-Throughput drug screen in 47 multiple myeloma cell lines against the NCATS MIPE library collection: XG6_PLB cell viability assay (AID 1919865); further: potency means the concentration at half of the fitted maximal effect; nearly all actives have a fitted effect of over 40% in size
# Outline: as §1
# [8] = Quantitative High-Throughput drug screen in 47 multiple myeloma cell lines against the NCATS MIPE library collection: XG1_PLB cell viability assay (AID 1919866); further: potency means the concentration at half of the fitted maximal effect; nearly all actives have a fitted effect of over 35% in size
# Outline: as §1
# [9] = Quantitative High-Throughput drug screen in 47 multiple myeloma cell lines against the NCATS MIPE library collection: VP6_DJ cell viability assay (AID 1919867); further: nearly all actives have a fitted effect of over 40% in size; further: potency means the concentration at half of the fitted maximal effect
# Outline: as §1
# [10] = Quantitative High-Throughput drug screen in 47 multiple myeloma cell lines against the NCATS MIPE library collection: UTMC2_PLB cell viability assay (AID 1919868); settings: CellTiter-Glo ATP luminescence, 48 h; viability (% of DMSO control): at 45.8 µM (top of the series); further: potency means the concentration at half of the fitted maximal effect; nearly all actives have a fitted effect of over 55% in size
# Outline: as §1
# [11] = Quantitative High-Throughput drug screen in 47 multiple myeloma cell lines against the NCATS MIPE library collection: PE2_PLB cell viability assay (AID 1919869); further: nearly all actives have a fitted effect of over 35% in size; further: potency means the concentration at half of the fitted maximal effect
# Outline: as §1
# [12] = Quantitative High-Throughput drug screen in 47 multiple myeloma cell lines against the NCATS MIPE library collection: PCM6_Riken cell viability assay (AID 1919870); further: potency means the concentration at half of the fitted maximal effect; nearly all actives have a fitted effect of over 30% in size
# Outline: as §1
# [13] = Quantitative High-Throughput drug screen in 47 multiple myeloma cell lines against the NCATS MIPE library collection: KMS28PE_JCRB cell viability assay (AID 1918983); further: nearly all actives have a fitted effect of over 35% in size; further: potency means the concentration at half of the fitted maximal effect
# Outline: as §1
# [14] = Quantitative High-Throughput drug screen in 47 multiple myeloma cell lines against the NCATS MIPE library collection: OCIMY7_PLB cell viability assay (AID 1918987); settings: OCI-MY7 myeloma viability, CellTiter-Glo ATP, 48 h; viability (% of DMSO): at 45.8 µM (top of the series); further: nearly all actives have a fitted effect of over 65% in size; further: potency means the concentration at half of the fitted maximal effect
# Outline: as §1
# [15] = Quantitative High-Throughput drug screen in 47 multiple myeloma cell lines against the NCATS MIPE library collection: RPMI8226_ATCC cell viability assay (AID 1919871); further: nearly all actives have a fitted effect of over 30% in size; further: potency means the concentration at half of the fitted maximal effect
# Outline: as §1
# [16] = Quantitative High-Throughput drug screen in 47 multiple myeloma cell lines against the NCATS MIPE library collection: OPM2_DSMZ cell viability assay (AID 1919872); further: nearly all actives have a fitted effect of over 30% in size; further: potency means the concentration at half of the fitted maximal effect
# Outline: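 CellTiter-Glo luminescence (ATP) after 48 h compound exposure, 37C/5% CO2; 500 cells/well; MIPE 4.0 approved/investigational drugs pinned in; DMSO = 100%, media only = 0% viability.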
# [17] = Quantitative High-Throughput drug screen in 47 multiple myeloma cell lines against the NCATS MIPE library collection: KMS34_JCRB cell viability assay (AID 1918985); further: nearly all actives have a fitted effect of over 40% in size; further: potency means the concentration at half of the fitted maximal effect
# Outline: as §1
# [18] = Quantitative High-Throughput drug screen in 47 multiple myeloma cell lines against the NCATS MIPE library collection: SKMM1_PLB cell viability assay (AID 1919863); settings: SKMM1 myeloma viability, CellTiter-Glo ATP, 48 h; viability: hits give low values; further: nearly all actives have a fitted effect of over 35% in size; further: potency means the concentration at half of the fitted maximal effect
# Outline: as §1
# [19] = Quantitative High-Throughput drug screen in 47 multiple myeloma cell lines against the NCATS MIPE library collection: LP1_DSMZ cell viability assay (AID 1918982); further: nearly all actives have a fitted effect of over 35% in size
# Outline: as §1
SMILES,Potency [1],Potency [2],Potency [3],Potency [4],Potency [5],Potency [6],Potency [7],Potency [8],Potency [9],Potency [10],Potency [11],Potency [12],Potency [13],Potency [14],Potency [15],Potency [16],Potency [17],Potency [18],Potency [19],viability [18] [%]
Cc1[nH]c(C=C2C(=O)Nc3ccccc32)c(C)c1CCC(=O)O,0.0833 µM (active),0.526 µM (active),9.35 µM (active),18.7 µM (active),23.5 µM (active),5.26 µM (active),0.372 µM (active),2.96 µM (active),13.2 µM (active),0.935 µM (active),9.35 µM (active),10.5 µM (active),–,–,–,–,–,–,–,–
C[C@]12CC[C@@H]3c4ccc(O)cc4CC[C@H]3[C@H]1CC[C@H]2O,8.33 µM (active),14.8 µM (active),–,9.35 µM (active),16.6 µM (active),6.62 µM (active),5.9 µM (active),6.62 µM (active),8.33 µM (active),–,16.6 µM (active),–,29.6 µM (active),5.9 µM (active),18.7 µM (active),18.7 µM (active),–,–,–,–
CN1CCc2c(c3ccccc3n2Cc2ccc(C(=O)NO)cc2)C1,16.6 µM (active),16.6 µM (active),–,18.7 µM (active),16.6 µM (active),–,8.33 µM (active),11.8 µM (active),9.35 µM (active),2.64 µM (active),23.5 µM (active),16.6 µM (active),–,9.35 µM (active),–,–,16.6 µM (active),–,–,–
CC(=O)N1CCN(c2ccc(OCc3nn(C)c(C)c3-c3cccc4c(CCCOc5cccc6ccccc56)c(C(=O)O)n(Cc5cccnc5)c34)cc2)CC1,0.0372 µM (active),1.05 µM (active),1.18 µM (active),0.118 µM (active),0.469 µM (active),0.526 µM (active),0.105 µM (active),0.235 µM (active),0.332 µM (active),–,1.66 µM (active),1.18 µM (active),16.6 µM (active),0.001 µM (active),23.5 µM (active),23.5 µM (active),18.7 µM (active),20.9 µM (active),–,–
CC(=O)SCC(Cc1ccccc1)C(=O)NCC(=O)OCc1ccccc1 (stereo not drawn),0.59 µM (active),3.72 µM (active),5.9 µM (active),2.64 µM (active),5.26 µM (active),–,1.05 µM (active),2.96 µM (active),5.9 µM (active),1.32 µM (active),0.935 µM (active),1.48 µM (active),7.43 µM (active),3.72 µM (active),–,5.9 µM (active),2.35 µM (active),–,–,–
O=C(Nc1cc2cc[nH]c2cn1)c1ccccc1,14.8 µM (active),7.43 µM (active),6.62 µM (active),5.26 µM (active),14.8 µM (active),11.8 µM (active),16.6 µM (active),16.6 µM (active),18.7 µM (active),13.2 µM (active),10.5 µM (active),8.33 µM (active),11.8 µM (active),–,13.2 µM (active),–,–,11.8 µM (active),–,–
COc1cc(N2CCC(C(N)=O)CC2)ccc1Nc1nc(N)c(Cl)c(Nc2ccccc2S(=O)(=O)C(C)C)n1,0.743 µM (active),1.18 µM (active),0.0148 µM (active),0.935 µM (active),5.9 µM (active),–,0.0935 µM (active),0.0935 µM (active),0.418 µM (active),0.132 µM (active),0.418 µM (active),0.833 µM (active),0.743 µM (active),0.209 µM (active),–,–,2.96 µM (active),–,–,–
NC(=O)Nc1cc(-c2ccc(CN3CCOCC3)cc2)sc1C(N)=O,16.6 µM (active),20.9 µM (active),5.9 µM (active),0.0372 µM (active),3.72 µM (active),16.6 µM (active),0.743 µM (active),0.132 µM (active),0.833 µM (active),–,1.48 µM (active),1.66 µM (active),18.7 µM (active),0.0833 µM (active),7.43 µM (active),14.8 µM (active),4.18 µM (active),18.7 µM (active),–,–
O=C(NCc1ccccc1)[C@H](Cc1ccccc1)NC(=O)[C@@H]1O[C@@H]1C(=O)NCCc1ccc(O)cc1,1.18 µM (active),10.5 µM (active),16.6 µM (active),–,–,–,–,14.8 µM (active),inactive,–,23.5 µM (active),–,inactive,inactive,–,inactive,–,–,–,–
CN(C)CC(=O)N1CCC(c2ccc(NC(=O)c3ncc(C#N)[nH]3)c(C3=CCCCC3)c2)CC1,2.35 µM (active),8.33 µM (active),–,26.4 µM (active),20.9 µM (active),8.33 µM (active),18.7 µM (active),16.6 µM (active),23.5 µM (active),18.7 µM (active),20.9 µM (active),14.8 µM (active),–,9.35 µM (active),inactive,inactive,inactive,–,inactive,–
CC(=O)OCC(=O)[C@@]12N=C(C)O[C@H]1C[C@H]1[C@@H]3CCC4=CC(=O)C=C[C@]4(C)[C@@H]3[C@@H](O)C[C@@]12C,5.9 µM (active),inactive,–,–,–,–,–,16.6 µM (active),–,–,inactive,11.8 µM (active),–,–,0.469 µM (active),–,inactive,–,–,135
